# Test results as given in PubChem BioAssay (EPA / NIEHS).
# Activity calls are given as the source filed them. The calls were made as follows: active = hit-call score of the fitted dose curve at least 0.9, where 1 is the maximum; inactive = score below 0.9.
# Molecular target: Transcription factor E2F1 (Homo sapiens) (UniProt Q01094)
# Assay: ATG_E2F_CIS: Attagene CIS-FACTORIAL HepG2 Assay for human E2F Transcription Factor 1 (AID 2282935)
# Settings: HepG2 Attagene cis-reporter, E2F reporter RNA transcripts; actives raise or lower the signal
# Procedure: ATG_CIS is a cell-based, multiplexed-readout assay that uses HepG2, a human liver cell line, with measurements taken at 24 hours after chemical dosing in a 24-well plate.ATG_E2F_CIS is one of 52 assay component(s) measured or calculated from the ATG_CIS assay. It is designed to make measurements of mRNA induction, a form of inducible reporter, as detected with fluorescence intensity signals by Reverse transcription polymerase chain reaction (RT-PCR) and Capillary electrophoresis technology.Data from the assay component ATG_E2F_CIS was analyzed into 1 assay endpoint. This assay endpoint, ATG_E2F_CIS, was analyzed with bidirectional fitting relative to DMSO as the negative control and baseline of activity. Using a type of inducible reporter, measures of mRNA for gain or loss-of-signal activity can be used to understand the reporter gene at the transcription factor-level as they relate to the gene E2F1. Furthermore, this assay endpoint can be referred to as a primary readout, because this assay has produced multiple assay endpoints where this one serves a reporter gene function. To generalize the intended target to other relatable targets, this assay endpoint is annotated to the dna binding intended target family, where the subfamily is E2F transcription factor.
# Human liver HepG2 cells are transiently transfected with multiple reporter transcription units (MRTUs) in 6-well plates using FuGene 6 reagent (Roche; 3 ml FuGene/1 mg DNA). The MRTU constructs are regulated by a cis-regulating element (promoter). […] A major difference between the CIS and TRANS system is that in CIS activities of endogenous TFs are measured, whereas the TRANS assay evaluates changes in activities of exogenous, chimeric NR-Gal4 proteins. […] At the end of 24 hour incubation, total RNA was isolated using TriZol reagent (Invitrogen). The isolated RNA is then reverse-transcribed using oligo(dT) primer and Mo-MLV reverse transcriptase (Invitrogen) with DNAse I (Ambion) treatment for 30 min. The one-tenth of the produced cDNA was amplified by PCR using Taq DNA polymerase (Invitrogen) and two reporter sequence-specific primers. The PCR products were fluorescently labeled by primer extension with 6-arboxyfluorescein (6-FAM) 5'-labeled reporter sequence-specific primer (2 min at 95 C, 20 s at 68 C and 10 min at 72 C) and these products were digested with 5U of HpaI (New England Biolabs) for 2h at 37 C. The fragments were purified using Qiaquick PCR columns (Qiagen), analyzed on an ABI 3130xL genetic analyzer (Applied Biosystems) with peak positions identified by using a set of X-rhodamine (ROX)-labeled MapMarker1000 molecular weight standards (BioVentures). The raw capillary electrophoresis data was processed using Attagraph software (Attagene).
# Transcription factor E2F1 (Homo sapiens), sequence (Q01094 whole entry, looked up): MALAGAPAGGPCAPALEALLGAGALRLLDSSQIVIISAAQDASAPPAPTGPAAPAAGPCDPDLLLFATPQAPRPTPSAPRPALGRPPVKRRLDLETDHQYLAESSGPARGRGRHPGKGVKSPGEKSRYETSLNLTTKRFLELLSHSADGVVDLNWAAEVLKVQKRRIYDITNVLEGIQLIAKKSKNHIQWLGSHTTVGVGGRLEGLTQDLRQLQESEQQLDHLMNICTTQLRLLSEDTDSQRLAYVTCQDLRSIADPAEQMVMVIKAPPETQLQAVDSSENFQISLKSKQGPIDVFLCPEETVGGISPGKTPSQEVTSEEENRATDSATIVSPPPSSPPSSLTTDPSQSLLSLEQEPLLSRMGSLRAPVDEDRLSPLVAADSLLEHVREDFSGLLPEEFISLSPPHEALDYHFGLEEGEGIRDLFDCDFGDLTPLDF
SMILES,outcome,AC50
F[Si-2](F)(F)(F)(F)F,inactive,
CCN(CC)c1ccc2c(c1)Oc1cc(N(CC)CC)ccc1C21OC(=O)c2ccccc21,inactive,
C[Si](Cl)(Cl)CCC(F)(F)C(F)(F)C(F)(F)C(F)(F)C(F)(F)C(F)(F)F,inactive,
O=C1C=CC(=O)N1c1ccc(Cc2ccc(N3C(=O)C=CC3=O)cc2)cc1,inactive,
O=c1cccc[nH]1,inactive,
O=S(=O)(O)c1ccc(Cl)cc1,inactive,
CC(C)(C)c1cc(CCC(=O)NCCCCCCNC(=O)CCc2cc(C(C)(C)C)c(O)c(C(C)(C)C)c2)cc(C(C)(C)C)c1O,inactive,
COCCC(=O)OC,inactive,
CNS(=O)(=O)C(F)(F)C(F)(F)C(F)(F)C(F)(F)C(F)(F)C(F)(F)C(F)(F)C(F)(F)F,inactive,
COC(=O)c1ccc(C=O)cc1,inactive,
O=c1[nH]cccc1O,inactive,
CCCC(=O)OCC(COC(=O)CCC)OC(=O)CCC,inactive,
NCC(F)(F)C(F)(F)C(F)(F)C(F)(F)C(F)(F)C(F)(F)C(F)(F)C(F)(F)F,inactive,
CN(C)C(C)(C)CO,inactive,
FC(F)(F)C(F)(F)C(F)(F)C(F)(F)C(F)(F)C(F)(F)CC[Si](Cl)(Cl)Cl,inactive,
COC(F)(C(F)F)C(F)(F)F (stereo not given),inactive,
OCCCCC(F)(F)C(F)(F)C(F)(F)C(F)(F)F,inactive,
CC(=O)c1ccccc1N,inactive,
OCC(F)(F)C(F)(F)C(F)(F)CO,inactive,
Cc1cc(=O)[nH]c(C(C)C)n1,inactive,

SMILES,outcome,AC50
C=C(C)C(=O)OCC(F)(F)C(F)(F)C(F)(F)C(F)F,inactive,
CCOCN(C(=O)CS(=O)(=O)O)c1c(C)cccc1CC,inactive,
CCCCCCCCCCCC(=O)Cl,inactive,
O=C(Cl)C(F)(F)C(F)(F)C(F)(F)C(F)(F)C(F)(F)C(F)(F)C(F)(F)F,inactive,
CCC(=O)OC(C)c1ccccc1 (stereo not given),inactive,
CC(C)Nc1ccc(NC(C)C)c2c1C(=O)c1ccccc1C2=O,inactive,
C[C@]12CC[C@H]3C(=CCc4cc(O)ccc43)[C@@H]1CCC2=O,inactive,
NC(=O)C(F)(F)C(F)(F)C(F)(F)C(F)(F)C(F)(F)C(F)(F)C(F)(F)F,inactive,
CCOC(=O)C1CC(=O)C(=C(O)C2CC2)C(=O)C1 (stereo not given),inactive,
O=C=Nc1cccc2c(N=C=O)cccc12,inactive,
CC1=CCC(=O)O1,inactive,
CC1=CC2C3C=CC(C3)C2C1C (stereo not given),,29.9 µM (active)
C=CC(=O)OCCC(F)(F)C(F)(F)C(F)(F)C(F)(F)F,inactive,
O=C(O)CCC(F)(F)C(F)(F)C(F)(F)C(F)(F)C(F)(F)C(F)(F)C(F)(F)F,inactive,
CC(=O)CCC(C)C,inactive,
CCCCOC(=O)[C@H](C)O,inactive,
CCN(CC)c1ccc(C=O)c(O)c1,inactive,
CC(C)(C)c1cc(Cc2cc(C(C)(C)C)c(O)c(C(C)(C)C)c2)cc(C(C)(C)C)c1O,inactive,
CC1=CCC2C(=O)OC(=O)C2C1 (stereo not given),inactive,
O=C(Cl)C(F)(F)C(F)(F)C(F)(F)C(F)(F)C(F)(F)C(F)(F)F,inactive,
